In PubChem BioAssay AID504725 (Broad Institute, 2011):
Measured potencies and affinities stand elsewhere. The source made the active and inactive calls. How the calls were made is not given here.

target: KSHV LANA C-terminal domain (residues 932-1162) binding to LBS DNA (UniProt O40947); assay: KSHV LANA DNA-binding disruption – biochemical, fluorescence polarization, cherry-picked samples, dose response (AID 504725); details: MBP-C-LANA / FAM-LBS DNA fluorescence polarization, percent change from plate compound-well median; series mostly up to 35 µM

outcome, inactive:
CC(C)N(Cc1ccccc1)C(=O)Cn1c(=O)cnc2ccccc21
Cc1ccccc1NC(=S)NC(C)CCc1ccccc1 (stereo not drawn)
C=CCn1c(C)cc(-c2csc(NC(=O)CCc3nc4ccccc4c(=O)[nH]3)n2)c1C
Cc1cc(S(=O)(=O)NC2CCN(Cc3ccccc3)CC2)c(C)cc1Cl
CCN(CC(=O)NCc1cccs1)C(=O)c1ccc(S(=O)(=O)Nc2ccccc2C)cc1
CCCc1nnc(NC(=O)CCC(=O)NCc2ccc(OC)cc2)s1
CC(C)=C[C@@H]1C[C@H](C)[C@H]2CC[C@H](C)c3c(O[C@@H]4O[C@@H](C)[C@@H](O)[C@@H](O)[C@@H]4O)c(O)c(C)c1c32
COc1ccccc1N1CCN(S(=O)(=O)c2c(C)[nH]c(C)c2C(=O)N2CCCC2)CC1
CCCOc1ccc(C=Nc2ccc(OC)c(S(=O)(=O)N3CCOCC3)c2)c(O)c1
O=C(Nc1ccccc1F)c1coc(=O)c(Br)c1
Cc1cccnc1NC1(C(F)(F)F)N=C2SCCN2C1=O (stereo not drawn)
O=C1c2c(O)ccc(O)c2C(=O)c2c(NCCNCCO)ccc(NCCNCCO)c21
O=C1C=C(c2ccoc2)N2CCC[C@H]2C1
CN(Cc1cnc2nc(N)nc(N)c2n1)c1ccc(C(=O)NC(CCC(=O)O)C(=O)O)cc1 (stereo not drawn)
O=C(NCCN1CCN(C(=O)c2cccs2)CC1)c1cccs1
CCOC(=O)[C@H]1[C@H]2COc3cc(OC)ccc3[C@@H]2N2C(=O)CN(Cc3ccc(OC)cc3)C(=O)[C@@]12C
COc1ccc(-c2cc(C(F)(F)F)n3ncc(C(=O)N4CCCCC4c4cccnc4)c3n2)cc1 (stereo not drawn)
Cc1cccc(Nc2nc(N)c([N+](=O)[O-])c(NCc3ccccc3)n2)c1
COc1ccc(OC)c(NC(=O)c2nnn(Cc3ccc(Br)cc3F)c2N)c1
O=C(NC1CCCCC1)c1cc([N+](=O)[O-])ccc1N1CCOCC1
Cc1c(N)cc(S(=O)(=O)O)cc1NC(=O)c1cccc([N+](=O)[O-])c1
COc1cc(C(=S)N2CCN(c3cccc(Cl)c3)CC2)ccc1O
Cc1cc(NC(=O)CCC(=O)N(CCC(C)C)C(C(=O)NC2CCCC2)c2cccnc2)no1 (stereo not drawn)
O=C(OCC(=O)N1N=C(c2ccc(Cl)cc2)CC1c1ccco1)c1cccnc1 (stereo not drawn)
COc1ccc(NC(=O)CN(C)CC(=O)Nc2ccc(N3CCOCC3)cc2)c([N+](=O)[O-])c1
CCOC(=O)c1c(C)n(C)c2ccc(OCCN(C)C)cc12
CCn1c(-c2ccc([N+](=O)[O-])cc2)n[nH]c1=S
CC(Sc1nc(-c2ccco2)nc2c1c(=O)n(C)c(=O)n2C)C(=O)O (stereo not drawn)
CC(Sc1ncccn1)C(=O)NNC(=O)c1cccc(Cl)c1 (stereo not drawn)
COc1ccc(-c2cnc3n2CCCCC3)cc1
C=CCNC(=S)N1CCN(S(=O)(=O)c2ccc(C)cc2)CC1
COc1ccc(NC(=O)COC(=O)c2c(-c3ccccc3)noc2C)cc1
CCOC(=O)CCCn1c(C)nc(=O)c(-c2ccccc2)c1C
NC(=S)N/N=C/c1ccc(-c2ccc([N+](=O)[O-])cc2)o1
O=C(CSc1nc2ccccc2[nH]1)Nc1cccc(S(=O)(=O)N2CCOCC2)c1
O=C(OCc1ccccc1)N1C=CC2CC1c1c(Cl)cccc12 (stereo not drawn)
CCN(C(=O)COC(=O)c1nc2nc(C)cc(C)n2n1)C1CCCCC1
O=S(=O)(O)c1cccc2cccc(Nc3ccccc3)c12
